High-throughput results from PubChem.
A selection: hits, their analogues and other compounds. The true share with any hit is near 21%.
Pf growth 48h: inhibits P. falciparum growth in the first generation, 48 h. P. falciparum luciferase growth in erythrocytes, 48 h. Potency, µM (titrated, usually from 28.7 µM), for inactives: at the highest dose activity change, negative = inhibition, hits mostly inhibitors. AID 504832. 310,000 tested, 5.9% active; also: potency is read from the fitted curve at half-maximal effect; % is scaled to controls: 0 for no effect and ±100 for the full control effect
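Luciferase-expressing P. falciparum in infected erythrocytes (2% hematocrit, 0.1% parasitemia final) in RPMI 1640/0.5% Albumax were exposed to compound for 48 hours at 37 C, 5% CO2; growth read as luminescence.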
CHX counter: counter-screen hit for Shiga toxin inhibitors, cycloheximide; max response, %; 300,000 tested, 12% active; cell reporter, cycloheximide protein synthesis inhibition counterscreen; AID 2314; in the data active = max response mostly above about 13%, no sharp cut-off; inactive = mostly below about 14%; also: read at 38.3 µM for the half of the compounds with a filed dose; 0% is about no effect
Pf growth 96h: inhibits malaria parasite growth, 96 h | P. falciparum luciferase reporter growth, 96 h | Potency, µM (titrated, usually from 28.7 µM), for inactives: top-dose activity change, negative = inhibition, hits mostly inhibitors | 320,000 tested, 6.9% active | AID 504834; also: potency is read from the fitted curve at half-maximal effect; % is scaled to controls: 0 for no effect and ±100 for the full control effect
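Two-generation exposure (96 h) targets delayed-death phenotype. Reporter parasites carrying integrated firefly luciferase, in red cells at 2% hematocrit and 0.05% parasitemia final, kept at 37 C, 5% CO2; luminescence loss indicates inhibition.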
NS1 inh: blocks influenza NS1 protein function; Potency, µM (highest dose often 46.1 µM), inactives show top-dose activity, positive = more growth; 270,000 tested, 0.4% active; AID 2326; calls by dose curve; also: potency is read from the fitted curve at half-maximal effect; actives are rising curves; nearly all actives have a fitted effect of over 50% in size
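S. cerevisiae expressing influenza A NS1, grown in glucose, washed, then diluted 1:100 into pH 6.0 -URA galactose medium with 23 nl compound. Growth recovery read as OD600; NS1-free strain serves as control.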
Shiga toxin inh: Shiga toxin inhibition; Vero cells, Shiga toxin protein synthesis inhibition reporter; inhibition, % at 38.7 µM; 290,000 tested, 9.2% active; AID 2315; in the data active = inhibition mostly above about 28%, no sharp cut-off; inactive = mostly below about 43%; also: 0% is about no effect
CLK4 ADP-Glo: CLK4 (human) kinase inhibition, ADP-Glo confirmation; recombinant Clk4, RS peptide, ADP-Glo luminescence; shares compounds with Pf growth 48h; AID 1969; Potency, µM (titrated, usually from 80 µM), without a hit: at the top dose activity, negative = inhibition, actives largely listed as inhibitors; 65 tested, 80% active
Target sequence (Q9HAZ1 whole entry, looked up): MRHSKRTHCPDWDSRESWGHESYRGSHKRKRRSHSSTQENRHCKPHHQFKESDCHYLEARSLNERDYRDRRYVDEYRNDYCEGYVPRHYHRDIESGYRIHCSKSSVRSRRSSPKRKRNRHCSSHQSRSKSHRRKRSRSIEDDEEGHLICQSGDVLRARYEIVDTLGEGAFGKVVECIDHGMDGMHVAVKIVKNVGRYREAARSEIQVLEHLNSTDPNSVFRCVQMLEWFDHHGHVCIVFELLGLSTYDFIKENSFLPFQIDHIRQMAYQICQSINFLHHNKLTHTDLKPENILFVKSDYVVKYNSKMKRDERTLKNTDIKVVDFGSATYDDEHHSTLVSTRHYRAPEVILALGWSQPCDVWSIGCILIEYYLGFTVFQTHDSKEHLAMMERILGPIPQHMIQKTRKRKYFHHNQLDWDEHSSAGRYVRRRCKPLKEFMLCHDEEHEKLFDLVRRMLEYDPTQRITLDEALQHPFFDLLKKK
CLK4 ADP FP: confirmation of human CDC-like kinase 4 (CLK4) inhibitors. recombinant Clk4, ADP Transcreener FP, RS peptide. 65 tested, 70% active. shares compounds with Pf growth 48h. Potency, µM (titrated, usually from 80 µM), without a hit: at the top dose activity, negative = inhibition, hits mostly inhibitors
* = called active by the depositor. Unless noted, calls follow the shape of the dose curve; as a rule, active = well fitted curve in the direction sought with a large enough effect; inconclusive = small, poorly fitted or top-dose-only effect, or another doubt; inactive = no such curve, though single readings can be large; an effect the other way counts as inactive or inconclusive.

Cn1ccc2cc(-c3ccc4ncnc(NCc5cccnc5)c4c3)ccc21 was read as Pf growth 48h 1.85µM*, Pf growth 96h 2.62µM*, CLK4 ADP-Glo 10µM* and CLK4 ADP FP 14.1µM*.
CCCCNC(=O)CN1CCC2(O)CCCCC2C1c1ccccc1OC (centres undefined) was read as Pf growth 48h inconclusive, CHX counter -3.6, Pf growth 96h inconclusive, NS1 inh -4.2% and Shiga toxin inh 12.2.
For c1cncc(-c2ccc3ncnc(NCc4cccs4)c3c2)c1 the results were Pf growth 48h inconclusive, Pf growth 96h 9.28µM*, CLK4 ADP-Glo 3.16µM* and CLK4 ADP FP 7.08µM*.
COc1cccc(-c2ccc3ncnc(NCc4cccs4)c3c2)c1 was read as Pf growth 48h 9.28µM*, Pf growth 96h 4.15µM*, CLK4 ADP-Glo 1µM* and CLK4 ADP FP 1.12µM*.
For COc1ccc(CN2CCNC(=O)C2CC(=O)N(C)Cc2ccon2)c(OC)c1 (centres undefined) the results were Pf growth 48h -17.1%, CHX counter -1.1, Pf growth 96h -6.4%, NS1 inh -0.1% and Shiga toxin inh 27.5.
`Cn1ccc2cc(-c3ccc4ncnc(NCc5cccs5)c4c3)ccc21` gave Pf growth 48h 2.94µM*, Pf growth 96h 5.22µM*, CLK4 ADP-Glo 14.1µM* and CLK4 ADP FP inconclusive.
`COc1ccccc1Nc1nc(C)c(C(=O)Nc2ccccc2)s1` gave Pf growth 48h inconclusive, CHX counter 17.1, Pf growth 96h inconclusive and Shiga toxin inh 55.9.
Cn1ccc2cc(-c3ccc4ncnc(NCc5cccc(F)c5)c4c3)ccc21 was read as Pf growth 48h 8.28µM*, Pf growth 96h 3.7µM*, CLK4 ADP-Glo inconclusive and CLK4 ADP FP inconclusive.
